# From PMC4336329 (PLoS ONE, 2015)
# Out of some 310,000 compounds screened, about 14,000 (4.5%) showed an effect of 50% or more. Effects have a minus sign here. Many of the other results were omitted from the sample, so strong results are more common in it than they were.
# Target: human ether-à-go-go-related gene (hERG) potassium channel (human, UniProt Q12809)
# Test: primary screen, population patch clamp on CHO cells stably expressing hERG; higher = less effect of the substance
# 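Also: peak tail current of the secondary pulse compared with the same well before compound.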
# Chain of human ether-à-go-go-related gene (hERG) potassium channel (Q12809 whole entry, looked up): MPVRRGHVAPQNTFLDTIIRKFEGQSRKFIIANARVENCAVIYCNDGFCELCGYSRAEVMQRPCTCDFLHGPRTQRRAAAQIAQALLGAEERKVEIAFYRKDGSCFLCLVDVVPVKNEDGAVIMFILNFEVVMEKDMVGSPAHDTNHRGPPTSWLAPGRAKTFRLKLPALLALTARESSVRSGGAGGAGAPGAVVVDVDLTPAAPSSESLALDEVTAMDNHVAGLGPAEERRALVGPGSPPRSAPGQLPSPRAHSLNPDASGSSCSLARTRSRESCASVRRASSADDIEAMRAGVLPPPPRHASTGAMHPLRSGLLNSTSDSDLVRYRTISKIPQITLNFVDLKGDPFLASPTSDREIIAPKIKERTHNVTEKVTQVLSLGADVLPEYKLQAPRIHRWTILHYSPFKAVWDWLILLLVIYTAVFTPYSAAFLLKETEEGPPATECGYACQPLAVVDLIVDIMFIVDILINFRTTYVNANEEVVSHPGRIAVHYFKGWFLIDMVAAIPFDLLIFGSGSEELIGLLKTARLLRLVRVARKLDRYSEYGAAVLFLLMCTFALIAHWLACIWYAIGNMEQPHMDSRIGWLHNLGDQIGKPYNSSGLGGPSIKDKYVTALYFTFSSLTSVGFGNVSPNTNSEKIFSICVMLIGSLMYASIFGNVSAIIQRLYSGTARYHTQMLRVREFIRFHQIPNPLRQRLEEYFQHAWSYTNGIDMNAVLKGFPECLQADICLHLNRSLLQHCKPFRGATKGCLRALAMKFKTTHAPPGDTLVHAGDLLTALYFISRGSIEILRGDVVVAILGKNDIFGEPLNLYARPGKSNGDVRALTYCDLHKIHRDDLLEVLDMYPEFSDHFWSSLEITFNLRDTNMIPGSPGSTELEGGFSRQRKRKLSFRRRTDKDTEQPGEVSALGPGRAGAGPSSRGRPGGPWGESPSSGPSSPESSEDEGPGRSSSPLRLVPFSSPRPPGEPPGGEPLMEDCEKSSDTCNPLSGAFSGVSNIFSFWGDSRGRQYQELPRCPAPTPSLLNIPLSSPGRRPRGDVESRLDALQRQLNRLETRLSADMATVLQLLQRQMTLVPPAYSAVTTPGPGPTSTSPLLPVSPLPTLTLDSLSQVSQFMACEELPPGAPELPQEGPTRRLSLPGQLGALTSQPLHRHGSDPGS
row,SMILES,"hERG current change (%, negative = inhibition) at 10uM [%]"
1,CC(C)(CNC(=O)c1ccc(-c2ccccc2Cl)o1)N1CCOCC1,-39.9
2,CCNc1c(NCC)c(=O)c1=O,15.2
3,COc1ccc(C2C(C#N)=C(N)OC3=C2C(=O)CCC3)cc1Cn1nc(C)c([N+](=O)[O-])c1C (stereo not drawn),-13.3
4,CCCNC(=O)c1ccc2c(=O)n3c(-c4ccc(C)cc4)csc3nc2c1,5.26
5,CC1CCCC(C)N1CC(O)COCc1ccccc1F.Cl (stereo not drawn),13.2
6,CC(=O)c1c(N2CCN(c3ccccc3)CC2)nc(=S)n(-c2ccccc2)c1C,-20.1
7,CSCc1nnc2n1-c1ccc(Cl)cc1C(c1ccccc1)=NC2,-17
8,COCCn1c(SCC(=O)/C=C2\N(C)c3ccccc3C2(C)C)nnc1-c1ccncc1,-37.4
9,COc1ccc(N2CCN(C3CCCN(Cc4cccc(C)c4)C3)CC2)cc1 (stereo not drawn),-32.8
10,CC(C)(CNC(=O)COc1ccccc1Cc1ccccc1)N1CCOCC1,-55.6
11,CN(CCO)C(=O)c1cccc2c1-c1ccccc1C2=O,4.12
12,Cc1ccc(C2C(C(=O)c3cc4ccccc4o3)=C(O)C(=O)N2c2cc(C)on2)cc1 (stereo not drawn),19.3
13,Cc1ccc(C)c(S(=O)(=O)N2CCCOC2CNC(=O)C(=O)NCc2ccccn2)c1 (stereo not drawn),5.01
14,Cc1ccc(NC(=O)CN2CCOCC2)c(Br)c1,-9.76
15,Nc1cc2ccccc2oc1=O,8.37
16,CCNC(=O)CN(CCc1ccccc1)S(C)(=O)=O,17.8
17,O=C(CCc1nnc2n(CCc3ccccc3)c(=O)c3ccccc3n12)NCCCN1CCCCC1,-77.6
18,CC(CC(=O)N1CCN(c2ccccc2)CC1)S(=O)(=O)c1ccc2c(c1)NC(=O)CS2 (stereo not drawn),-34.6
19,CCn1c(SCC(=O)Nc2cccc(NC(C)=O)c2)nnc1-c1ccco1,14.8
20,CCOc1ccccc1NC(=O)CSc1nnc2ccc(-c3ccccn3)nn12,2.41
21,COc1ccc([C@@H]2C[C@@H](c3ccccc3)Oc3c(C)ccc(C(C)C)c32)cc1,13.3
22,O=C(NCc1ccccc1)Nc1cccn(Cc2ccccc2Cl)c1=O,18.8
23,Cc1ccc(OCCCCNC(C)(C)C)c([N+](=O)[O-])c1.O=C(O)C(=O)O,-4.42

row,SMILES,"hERG current change (%, negative = inhibition) at 10uM [%]"
1,COc1ccc(CNC(=O)C2C3C=CC4(CN(Cc5cccnc5)C(=O)C24)O3)cc1 (stereo not drawn),-16.2
2,c1ccc(Oc2nnc(-c3cccs3)c3ccccc23)cc1,-5.87
3,CCS(=O)(=O)N1CCN(S(=O)(=O)c2ccc(F)cc2)CC1,-18.4
4,O=c1[nH]c(CN2CCN(c3ccc(F)cc3)CC2)nc2ccccc12,-15.1
5,Cc1nn(CCC#N)c(NC(=O)c2ccccc2)c1P(=O)(Nc1ccc(Br)cc1)N1CCOCC1 (stereo not drawn),20.6
6,CC(C)c1ccc(/C=C2\SC(=S)N(CCC(=O)N3CCCCC3CCO)C2=O)cc1 (stereo not drawn),20.3
7,CC(Oc1ccccc1)C(=O)N1CCC2(CC1)CC(=O)c1ccccc1O2 (stereo not drawn),-65.7
8,COCCNC(=O)Cn1cnc2ccc(S(=O)(=O)N3CCC(C)CC3)cc2c1=O,-15.1
9,NC(=O)C1(S(=O)(=O)c2ccccc2)CCCCC1,13.2
10,O=C(OCc1cccc([N+](=O)[O-])c1)c1cc2ccccc2oc1=O,20.7
11,CCOc1ccc(NCc2nc3ccccc3n2CCOc2ccccc2)cc1,-11.6
12,CCOC(=O)C1CCCN(Cc2ccc(O)c(OC)c2)C1 (stereo not drawn),-6.59
13,COCCN1C=C(C(=O)OC)C(c2ccccc2C(F)(F)F)C(C(=O)OC)=C1,-8.36
14,O=S(=O)(c1ccccc1F)N1CCN(Cc2cc3c(cc2O)OCO3)CC1,-11.8
15,Cc1cc(C)c(NC(=O)CSc2nc3ccccc3c(=O)n2CCCN2CCOCC2)c(C)c1,-47.6
16,Cc1nnc2n1N=C(c1ccc(F)cc1F)CS2,-3.32
17,O=C(CN1CCN(C/C=C/c2ccccc2)CC1)NCc1ccccc1,-73.3
18,COc1ccc([N+](=O)[O-])cc1NC(=O)c1cccs1,4.41
19,OC(COc1ccccc1)CN1CCOCC1 (stereo not drawn),9.83
20,N#CCc1nn(-c2ccccc2)c(N)c1C#N,5.46
21,COc1cc(CC(NC(C)=O)C(=O)NC2CCN(c3c(Cc4ccccc4)c(C)nc4ncnn34)CC2)cc(OC)c1 (stereo not drawn),12
22,CCN1CCN(C(c2ccc(OC)cc2)C(O)C(=O)c2c[nH]c3ccccc23)CC1 (stereo not drawn),-69
23,COc1cc(NC(=O)c2ccc(C)cc2)ccc1NC(=O)c1cc2ccccc2o1,15.2

row,SMILES,"hERG current change (%, negative = inhibition) at 10uM [%]"
1,CN1CCN(C(=S)NC(=O)c2ccccc2Br)CC1,11.2
2,CCCn1c(=O)c(C(=O)Nc2ncccc2O)c(O)c2ccccc21,11.1
3,O=C(Nc1ccc(N2CCN(C(=O)c3ccco3)CC2)c(Cl)c1)c1cccnc1,-16.8
4,O=C(CCCC(=O)N(CC(=O)NC1CCCCC1)Cc1ccc2c(c1)OCO2)Nc1ccccn1,-54.3
5,COc1ccc(CNC(=O)CN(C)Cc2ccc(SC)cc2)cc1,-65.2
6,O=C(CCN1C(=O)COc2ccccc21)N1CCN(c2ccccn2)CC1,-69.3
7,CN(C)c1nc(-c2ccccc2)nc(-c2ccc(Cl)cc2)c1C#N,8.49
8,Cc1ccc(S(=O)(=O)NNC(=O)C2CCN(Cc3ccccc3)CC2)cc1,-15.4
9,Cc1ccc(C2(CCNS(=O)(=O)c3ccc(C)cc3)CCOC(C(C)C)C2)cc1 (stereo not drawn),-53.5
10,Cc1cc(OC(C)C(=O)N[C@H](C(=O)O)c2ccccc2)c2c3c(c(=O)oc2c1)CCC3 (stereo partly drawn),-3.23
11,CCOc1ccc(Nc2cc(=O)oc3ccccc23)cc1,7.78
12,Cc1ccc(C2(c3ccc(C)cc3)CC2C(=O)Nc2ccc([N+](=O)[O-])cc2O)cc1 (stereo not drawn),-2.42
13,CCCOc1ccc(Cn2ccnc2)cc1[N+](=O)[O-],-52.3
14,O=C(CSc1nc2c(sc3ccccc32)c(=O)n1CCc1ccccc1)NCc1ccco1,-8.32
15,Cc1ccccc1CN1CCC(n2nccc2NC(=O)c2cccnc2)CC1,-14.6
16,Cc1ccc(C)c(C(=O)CN2C(=O)c3ccccc3C2=O)c1,9.96
17,CCc1sc(C(C2C(=O)CC(C)(C)CC2=O)C2C(=O)CC(C)(C)CC2=O)cc1[N+](=O)[O-],-5.07
18,O=C(CCCCn1c(=O)[nH]c2ccsc2c1=O)NCC1CCCO1 (stereo not drawn),4.17
19,CCCc1nc(SCC(=O)Nc2cc(C)on2)c2c(=O)n(C)c(=O)n(C)c2n1,-2.26
20,CC(=O)c1sc(N2CCOCC2)nc1-c1ccccc1,-6.27
21,COc1ccc2nc(SCC(N)=O)[nH]c2c1,-2.83
22,O=C(NCCNC1CCC(c2ccccc2)CC1)c1ccc(F)cc1 (stereo not drawn),-58.3
23,COc1ccc(OC)c(S(=O)(=O)N2CCC(C(=O)NCc3ccccc3)CC2)c1,-9.9

row,SMILES,"hERG current change (%, negative = inhibition) at 10uM [%]"
1,CN1CCN(Cc2nc3ccccc3c(=O)n2Cc2nc(-c3ccc([N+](=O)[O-])cc3)cs2)CC1,-73.8
2,N#C/C(=C\c1c(N2CCC(C(N)=O)CC2)nc2ccccn2c1=O)S(=O)(=O)c1ccc(Cl)cc1,-70.9
3,COC(=O)C1=C(c2ccc(S(C)(=O)=O)cc2)C[C@@H]2CC[C@H]1N2C(=O)NCc1cccc2ccccc12,-61.6
4,CN(C)CCN(C(=O)c1ccc(S(=O)(=O)N(C)CC2CCCO2)cc1)c1nc2cc3c(cc2s1)OCO3.Cl (stereo not drawn),-43.2
5,CC(=O)Nc1nc(C(F)(F)F)cs1,7.96
6,CC(C)CCOP(N)(=O)Oc1ccccc1Cl (stereo not drawn),18.1
7,Cc1sc2ncnc(N3CCN(S(=O)(=O)c4ccc(F)cc4)CC3)c2c1C,-50.9
8,CCCc1cc(NCc2ccccn2)n2nc(C)c(-c3ccccc3)c2n1,4.77
9,Cc1ccc(C(=O)C2=C(O)C(=O)N(CCCN3CCOCC3)C23C(=O)N(C)c2ccccc23)o1 (stereo not drawn),27.9
10,C=CCN1C(=O)/C(=C\C=C2\N(C)c3ccccc3C2(C)C)SC1=S,10.7
11,Cc1ccccc1NC(=O)Cc1nc(-c2c[nH]c(C(=O)N3CCCC3)c2)cs1,4.63
12,CC(C)N(CCNC(=O)c1nn(Cc2ccccc2)c(=O)c2ccccc12)C(C)C,-66.1
13,O=C(Nc1ccccc1)C1CCN(S(=O)(=O)c2cccs2)CC1,-16.4
14,Cc1ccccc1N1CCN(C2CCCN(C(=O)c3cn4c(C)cccc4n3)C2)CC1 (stereo not drawn),-58.1
15,O=C(C1COc2ccccc2O1)N1CCN(c2nc3ccccc3s2)CC1 (stereo not drawn),-27.9
16,CCc1nc(SCC(=O)NCCc2ccccc2)n[nH]1,-3.42
17,COc1ccc2cc(C(=O)N3CCC(Cc4ccccc4)CC3)[nH]c2c1,25.5
18,Nc1cc(C(=O)N2CCCC2)cc(C(=O)N2CCCC2)c1,11.9
19,Cc1nc2cc(C(F)(F)F)ccc2n1C1CCN(CC(=O)N2CCOCC2)CC1,-44.4
20,Cc1ccccc1N1CCN(C2CCCN(C(=O)c3ccccn3)C2)CC1 (stereo not drawn),-9.78
21,COc1ccc(CCNC(=S)Nc2cccc(C)c2)cc1,-8.64
